Source: PubChem
Six1-Eya2 blk: Six1/Eya2 interaction inhibition. activity change, % (test concentration not listed). AID 651725. Q15475+O00167. 0.56% of 360,000 active. AlphaScreen GST-Six1/His-Eya2 binding, biochemical; active compounds read low; in the data active means activity change below about -65%; inconclusive means mostly about -30% to -63%; further: on the % scale 0 is the no-effect control and ±100 the full control effect
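AlphaScreen luminescence read after one hour at 37 °C in darkness. Pin-transferred compounds met GST-Six1 and His-Eya2 protein (5X stock 250 nM/500 nM) plus glutathione donor and Ni-chelate acceptor beads (5X, 50 ug/mL).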
HP1b chromo inh: inhibitors of HP1-beta chromodomain binding to methylated histone tails | Potency, µM (doses to about 114 µM), inactives show top-dose activity change, negative = inhibition, usual class: inhibitors | AlphaScreen HP1-beta / biotin-H3K9me3 peptide binding | 0.56% of 390,000 active | P83916 | AID 540317; further: potency means the concentration at half of the fitted maximal effect; nearly all actives have a fitted effect of over 70% in size
Target sequence (P83916 whole entry, looked up): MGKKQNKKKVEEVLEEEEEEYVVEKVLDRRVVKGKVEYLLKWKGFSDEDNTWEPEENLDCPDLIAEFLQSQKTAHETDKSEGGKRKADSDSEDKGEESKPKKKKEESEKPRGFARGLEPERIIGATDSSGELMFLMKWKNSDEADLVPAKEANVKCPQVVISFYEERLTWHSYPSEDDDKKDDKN
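Compound inhibition of the preformed complex between 50 nM HP1-beta and 50 nM biotinylated H3K9me3 peptide was read by AlphaScreen. Buffer was PBS pH 7.4 with 0.01% Tween-20. Incubations ran 30 min at room temperature, with 10 ug/mL donor/acceptor beads.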
BAZ2B block: BAZ2B (human) inhibition; Q9UIF8; AlphaScreen BAZ2B-H3K14Ac peptide displacement; Potency, µM (top dose mostly 114 µM), without a hit: top-dose activity change, negative = inhibition, most hits filed as inhibitors; 4.4% of 360,000 active; AID 504333; further: potency means the concentration at half of the fitted maximal effect; on the % scale 0 is the no-effect control and ±100 the full control effect; nearly all actives have a fitted effect of over 60% in size
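Compounds, titrated to a top concentration of 110 uM, were incubated 30 min at room temperature with preformed BAZ2B/acetyl-K14 H3 peptide complex (50 nM each). Proximity signal was measured by AlphaScreen after 20 min with beads.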
JMJD2A Tudor inh: inhibitors of human JMJD2A Tudor domain. O75164. 4.4% of 390,000 active. Potency, µM (doses to about 114 µM), for the others: top-dose activity change, negative = inhibition, usual class: inhibitors. AlphaScreen JMJD2A-Tudor / H3K4me3 peptide binding; further: potency means the concentration at half of the fitted maximal effect; on the % scale 0 is the no-effect control and ±100 the full control effect; nearly all actives have a fitted effect of over 50% in size
G9a block: blocks human histone lysine methyltransferase G9a | Q96KQ7 | G9a H3K9 monomethylation, AlphaScreen, 2 h | Potency, µM (highest dose often 102 µM), for the others: at the top dose activity, negative = inhibition, most hits filed as inhibitors | 8.8% of 350,000 active; further: potency means the concentration at half of the fitted maximal effect; on the % scale 0 is the no-effect control and ±100 the full control effect; nearly all actives have a fitted effect of over 75% in size
Target sequence (Q96KQ7 913-1193 limits assumed): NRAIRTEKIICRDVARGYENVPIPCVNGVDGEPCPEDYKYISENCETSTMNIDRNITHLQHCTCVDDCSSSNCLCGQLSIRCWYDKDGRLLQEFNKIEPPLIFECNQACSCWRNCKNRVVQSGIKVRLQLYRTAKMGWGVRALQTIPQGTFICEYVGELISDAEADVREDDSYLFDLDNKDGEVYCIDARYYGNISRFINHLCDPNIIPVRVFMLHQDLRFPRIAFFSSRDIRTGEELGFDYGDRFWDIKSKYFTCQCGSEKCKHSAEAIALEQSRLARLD
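AlphaScreen read-out: biotin-H3K9 peptide (500 nM) methylation by 20 nM enzyme with 20 uM SAM, 2 h at room temperature after 15 min compound preincubation; anti-monomethyl H3K9 antibody plus donor/acceptor beads, 10 min dark.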
CtBP-E1A inh: blocks the CtBP interaction with E1A | AlphaScreen GST-E1A/His-CtBP binding, 1536-well; active compounds read low | activity change, % (no concentration beside the values) | 0.49% of 340,000 active | AID 651724; in the data active means activity change below about -65%; inconclusive means mostly about -30% to -63%; further: on the % scale 0 is the no-effect control and ±100 the full control effect
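GST-E1A and His-tagged CtBP (125 nM each as 5X stock) were preincubated with pin-transferred compound for 2 h at 37 °C in the dark, then glutathione donor and nickel acceptor beads were added for 1 h before AlphaScreen reading.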
The depositor's hits bear a star; [ ] = another dose, or the depositor's remark. Rows were chosen to be rich in hits. Some 10% of all compounds tested hit in one or more screens of this group. Unless noted, the call rests on the fitted dose curve; in most records, active means well fitted inhibition curve with a large enough effect; inconclusive means small, poorly fitted or top-dose-only effect; inactive means no such curve, though single readings can be large or run the other way.

For O=C(Cc1ccc(-c2ccccc2)cc1)NCCS(=O)(=O)N1CCN(c2ccccc2F)CC1 the results were HP1b chromo inh 26%[57 µM], BAZ2B block 5%, JMJD2A Tudor inh 3% and G9a block 15%[59 µM].
For C#CCOc1c(Br)cc(/C=C2/C(=O)ON=C2C)cc1OCC the results were Six1-Eya2 blk 3, HP1b chromo inh 13%, BAZ2B block inconclusive, JMJD2A Tudor inh -13%, G9a block 45µM* and CtBP-E1A inh -2.
For Cc1nnc(NC(=O)c2ccc(S(=O)(=O)N(C)Cc3ccccc3)cc2)o1 the results were Six1-Eya2 blk -21, HP1b chromo inh 43%, BAZ2B block 79µM*, JMJD2A Tudor inh inconclusive, G9a block -1% and CtBP-E1A inh -28.
NC(=O)C(CC(=O)O)NC(=O)[C@@H]1CCCNc2c(I)cc([N+](=O)[O-])cc2C(=O)N[C@@H](CO)C(=O)N[C@@H](Cc2ccc(O)cc2)C(=O)N1 (stereo not given in full) was read as Six1-Eya2 blk 2, HP1b chromo inh 14%, BAZ2B block -26%, JMJD2A Tudor inh inconclusive, G9a block 50µM* and CtBP-E1A inh 9.
For O=C(NN1C(=O)C2C(c3ccccc3)C=CC(c3ccccc3)C2C1=O)c1ccccc1 (stereo not given) the results were Six1-Eya2 blk 2, HP1b chromo inh 3%, BAZ2B block -2%, JMJD2A Tudor inh -24%, G9a block -4%[59 µM] and CtBP-E1A inh 7.
For Cn1c(SCC(=O)NCCc2ccccc2)nnc1-c1ccco1 the results were Six1-Eya2 blk 1, HP1b chromo inh -12%, BAZ2B block 4%, JMJD2A Tudor inh 89µM*, G9a block 12%[12.7 µM] and CtBP-E1A inh 3.
For O=C(CSc1nnc(NC(=O)c2c(F)cccc2F)s1)NCC1CCCO1 (stereo not given) the results were Six1-Eya2 blk 3, HP1b chromo inh 42%, BAZ2B block 11%, JMJD2A Tudor inh -1%, G9a block 20µM* and CtBP-E1A inh 11.
CCOCCCNCC(=O)NC1(C)C2CCC(C2)C1(C)C (stereo not given) was read as Six1-Eya2 blk 0, HP1b chromo inh -57%, BAZ2B block 56µM*, JMJD2A Tudor inh 6.3µM*, G9a block inconclusive and CtBP-E1A inh 1.
Cn1c(=O)c2[nH]c(-c3ccccc3Cl)c(O)c2n(C)c1=O was read as Six1-Eya2 blk 1, HP1b chromo inh 49%, BAZ2B block -26%, JMJD2A Tudor inh 7%, G9a block 45µM* and CtBP-E1A inh -2.
Screening COc1cccc(C(=O)/C=C/Nc2ccc(S(=O)(=O)Nc3cccc(C(C)=O)c3)cc2)c1 returned Six1-Eya2 blk -11, HP1b chromo inh -2%, BAZ2B block -30%, JMJD2A Tudor inh -27%, G9a block inconclusive and CtBP-E1A inh -16.
O=c1c2cc(Br)ccc2[nH]c(=S)n1Cc1cccnc1 was read as Six1-Eya2 blk 14, HP1b chromo inh 45%, BAZ2B block 0%, JMJD2A Tudor inh -12%, G9a block 9% and CtBP-E1A inh 10.
`COc1ccccc1C(=O)Nc1ccc(S(=O)(=O)Nc2cc(C)nc(C)n2)cc1` gave Six1-Eya2 blk -3, HP1b chromo inh 28%, BAZ2B block 5%, JMJD2A Tudor inh -1%, G9a block 2%[12.7 µM] and CtBP-E1A inh -1.
COc1ccc(-c2cc(C(=O)OCC(=O)c3cccc(OC)c3)c3cccc(Cl)c3n2)cc1 was read as HP1b chromo inh 59%, BAZ2B block 22%, JMJD2A Tudor inh 15% and G9a block 26%[59 µM].
For CC(=O)NC1C(c2nc3ccccc3s2)=C(c2ccccc2)C(=O)N1c1ccc(C)cc1 (stereo not given) the results were Six1-Eya2 blk -5, HP1b chromo inh inconclusive, BAZ2B block -37%, JMJD2A Tudor inh inconclusive, G9a block 50µM* and CtBP-E1A inh -11.
COc1cccc(OCC(O)CN2CCN(c3ccccn3)CC2)c1 (stereo not given) was read as Six1-Eya2 blk 2, HP1b chromo inh 24%, BAZ2B block -9%, JMJD2A Tudor inh -27%, G9a block 45µM* and CtBP-E1A inh -16.
CCOC(=O)c1cccnc1SCc1cc(=O)n2ccccc2n1 was read as Six1-Eya2 blk 4, HP1b chromo inh 21%, BAZ2B block 0%, JMJD2A Tudor inh -2%, G9a block -30% and CtBP-E1A inh -2.
For CC1(c2nnnn2Cc2ccccc2)CCC(=O)N1CC1CCCCC1 (stereo not given) the results were Six1-Eya2 blk 5 and CtBP-E1A inh 5.
`CCN(CC)c1ccc(N=Cc2cc(Br)ccc2O)cc1` gave Six1-Eya2 blk inconclusive, HP1b chromo inh 0%, BAZ2B block -32%, JMJD2A Tudor inh 40µM*, G9a block 14µM* and CtBP-E1A inh -30.
COCC(=O)N1CCC(Oc2ccc(C(=O)NC3Cc4ccccc4C3)cc2)CC1 was read as Six1-Eya2 blk 3, HP1b chromo inh 18%, BAZ2B block 0%, JMJD2A Tudor inh -13% and CtBP-E1A inh 7.
`Cc1cc(C)nc(NS(=O)(=O)c2ccc(NC(=O)C3(c4ccccc4)CCCC3)cc2)n1` gave Six1-Eya2 blk 5, HP1b chromo inh 10%, BAZ2B block 0%, JMJD2A Tudor inh -20%, G9a block 56µM* and CtBP-E1A inh 16.
For Cc1ccc(NC(=S)N/C(=N/S(=O)(=O)c2ccccc2)c2ccccc2)cc1 the results were Six1-Eya2 blk -4, HP1b chromo inh -24%, BAZ2B block -31%, JMJD2A Tudor inh -30%, G9a block 13µM* and CtBP-E1A inh 0.
Screening Cc1cc(O)c2c(c1O)C(=O)[C@]13C(=C2O)C(=O)[C@@H]2[C@@H](O)[C@H]1[C@@H]1[C@H](O)[C@H]3C(=O)C3=C(O)c4c(O)cc(C)c(O)c4C(=O)[C@]312 returned Six1-Eya2 blk inconclusive, HP1b chromo inh inconclusive, JMJD2A Tudor inh 7.9µM* and CtBP-E1A inh -24.
For CC1=C(C(=O)c2ccccc2)C(c2cccc([N+](=O)[O-])c2)NC(=S)N1 (stereo not given) the results were Six1-Eya2 blk -6, HP1b chromo inh 18%, BAZ2B block -27%, JMJD2A Tudor inh inconclusive, G9a block inconclusive and CtBP-E1A inh 2.
CCOCCc1nn2c(=O)cc(COC(=O)Cc3ccccc3)nc2s1 was read as HP1b chromo inh 28%, BAZ2B block -8%, JMJD2A Tudor inh -11% and G9a block 27%[59 µM].
